From the supplement of paper PMC7595190

Tests used:
Experiment in all cases: CellTox Green cytotoxicity fluorescence relative to DMSO vehicle (fold of vehicle RFU); higher = more cell death (loss of membrane integrity), active = 2 or more
CMK = system: CMK
Outline: (§1)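 MV4-11, CMK and Kasumi-1 cells were plated in 96-well black optical-bottom plates at 4.0 × 10^4 cells per well, and CellTox Green reagent was added at the time of seeding. Single compounds from the Selleckchem apoptosis library were diluted in DMSO and added at final concentrations of 0.01, 0.1 and 1 µM, with 0.1% DMSO as vehicle. Plates were kept at 37 °C and 5% CO2 and read at 24, 48 and 72 h (Ex 485 nm, Em 520 nm). Cytotoxicity reflects loss of membrane integrity and is given as fluorescence relative to the DMSO vehicle, expressed as fold.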

Kasumi-1 = system: Kasumi-1
Outline: as §1

MV4-11 = system: MV4-11
Outline: as §1

Measured: CellTox Green cytotoxicity fluorescence

COc1ccc(C2=N[C@@H](c3ccc(Cl)cc3)[C@@H](c3ccc(Cl)cc3)N2C(=O)N2CCNC(=O)C2)c(OC(C)C)c1 [Nutlin-3]
inactive: CMK; 0.01 µM, 24 h 0.981 | CMK; 0.01 µM, 48 h 0.982 | CMK; 0.01 µM, 72 h 0.971 | CMK; 0.1 µM, 24 h 1 | CMK; 0.1 µM, 48 h 1.01 | CMK; 0.1 µM, 72 h 1.03 | CMK; 1 µM, 24 h 1.02 | CMK; 1 µM, 48 h 1.01 | CMK; 1 µM, 72 h 1.03 | Kasumi-1; 0.01 µM, 24 h 1.02 | Kasumi-1; 0.01 µM, 48 h 1.01 | Kasumi-1; 0.01 µM, 72 h 0.998 | Kasumi-1; 0.1 µM, 24 h 0.977 | Kasumi-1; 0.1 µM, 48 h 0.977 | Kasumi-1; 0.1 µM, 72 h 0.959 | Kasumi-1; 1 µM, 24 h 1.01 | Kasumi-1; 1 µM, 48 h 1.01 | Kasumi-1; 1 µM, 72 h 1.05 | MV4-11; 0.01 µM, 24 h 0.981 | MV4-11; 0.01 µM, 48 h 1 | MV4-11; 0.01 µM, 72 h 0.995 | MV4-11; 0.1 µM, 24 h 0.991 | MV4-11; 0.1 µM, 48 h 0.999 | MV4-11; 0.1 µM, 72 h 1.03 | MV4-11; 1 µM, 24 h 1.01 | MV4-11; 1 µM, 48 h 1.24 | MV4-11; 1 µM, 72 h 1.46

CC1(C)CCC(c2ccc(Cl)cc2)=C(CN2CCN(c3ccc(C(=O)NS(=O)(=O)c4ccc(N[C@H](CCN5CCOCC5)CSc5ccccc5)c(S(=O)(=O)C(F)(F)F)c4)cc3)CC2)C1 [Navitoclax]
inactive: CMK; 0.01 µM, 24 h 0.932 | CMK; 0.01 µM, 48 h 0.931 | CMK; 0.01 µM, 72 h 0.932 | CMK; 0.1 µM, 24 h 1.24 | CMK; 0.1 µM, 48 h 1.36 | CMK; 0.1 µM, 72 h 1.36 | CMK; 1 µM, 24 h 1.62 | Kasumi-1; 0.01 µM, 24 h 1.04 | Kasumi-1; 0.01 µM, 48 h 1 | Kasumi-1; 0.01 µM, 72 h 1.05 | Kasumi-1; 0.1 µM, 24 h 1.22 | Kasumi-1; 0.1 µM, 48 h 1.53 | Kasumi-1; 0.1 µM, 72 h 1.7 | Kasumi-1; 1 µM, 24 h 1.57 | MV4-11; 0.01 µM, 24 h 0.946 | MV4-11; 0.01 µM, 48 h 1.02 | MV4-11; 0.01 µM, 72 h 1.07 | MV4-11; 0.1 µM, 24 h 1.04 | MV4-11; 0.1 µM, 48 h 1.41 | MV4-11; 0.1 µM, 72 h 1.67 | MV4-11; 1 µM, 24 h 1.32
active: CMK; 1 µM, 48 h 2.39 | CMK; 1 µM, 72 h 2.07 | Kasumi-1; 1 µM, 48 h 2.07 | Kasumi-1; 1 µM, 72 h 2.11 | MV4-11; 1 µM, 48 h 2.56 | MV4-11; 1 µM, 72 h 2.63

N#Cc1ccc(-c2c(-c3ncn[nH]3)sc(N3CCOCC3)c2C#N)c(F)c1
inactive: CMK; 0.01 µM, 24 h 0.974 | CMK; 0.01 µM, 48 h 0.999 | CMK; 0.01 µM, 72 h 1.04 | CMK; 0.1 µM, 24 h 0.969 | CMK; 0.1 µM, 48 h 0.994 | CMK; 0.1 µM, 72 h 0.919 | CMK; 1 µM, 24 h 1.03 | CMK; 1 µM, 48 h 1.13 | CMK; 1 µM, 72 h 0.932 | Kasumi-1; 0.01 µM, 24 h 0.959 | Kasumi-1; 0.01 µM, 48 h 0.958 | Kasumi-1; 0.01 µM, 72 h 0.957 | Kasumi-1; 0.1 µM, 24 h 0.991 | Kasumi-1; 0.1 µM, 48 h 1.05 | Kasumi-1; 0.1 µM, 72 h 1.05 | Kasumi-1; 1 µM, 24 h 0.985 | Kasumi-1; 1 µM, 48 h 1.3 | Kasumi-1; 1 µM, 72 h 1.41 | MV4-11; 0.01 µM, 24 h 0.973 | MV4-11; 0.01 µM, 48 h 0.967 | MV4-11; 0.01 µM, 72 h 0.969 | MV4-11; 0.1 µM, 24 h 0.972 | MV4-11; 0.1 µM, 48 h 0.993 | MV4-11; 0.1 µM, 72 h 0.991 | MV4-11; 1 µM, 24 h 1.01 | MV4-11; 1 µM, 48 h 1.13 | MV4-11; 1 µM, 72 h 1.13

C=CC(=O)N1CCN(C(=O)CNc2cc(I)c(Cl)cc2O)CC1 [K-Ras(G12C) inhibitor 12]
inactive: CMK; 0.01 µM, 24 h 1.01 | CMK; 0.01 µM, 48 h 0.986 | CMK; 0.01 µM, 72 h 0.963 | CMK; 0.1 µM, 24 h 0.999 | CMK; 0.1 µM, 48 h 0.997 | CMK; 0.1 µM, 72 h 0.992 | CMK; 1 µM, 24 h 0.992 | CMK; 1 µM, 48 h 1 | CMK; 1 µM, 72 h 1.02 | Kasumi-1; 0.01 µM, 24 h 0.989 | Kasumi-1; 0.01 µM, 48 h 1.01 | Kasumi-1; 0.01 µM, 72 h 1 | Kasumi-1; 0.1 µM, 24 h 1.01 | Kasumi-1; 0.1 µM, 48 h 0.982 | Kasumi-1; 0.1 µM, 72 h 0.979 | Kasumi-1; 1 µM, 24 h 0.995 | Kasumi-1; 1 µM, 48 h 0.964 | Kasumi-1; 1 µM, 72 h 0.958 | MV4-11; 0.01 µM, 24 h 0.959 | MV4-11; 0.01 µM, 48 h 0.976 | MV4-11; 0.01 µM, 72 h 0.971 | MV4-11; 0.1 µM, 24 h 0.991 | MV4-11; 0.1 µM, 48 h 0.991 | MV4-11; 0.1 µM, 72 h 1.01 | MV4-11; 1 µM, 24 h 0.993 | MV4-11; 1 µM, 48 h 0.996 | MV4-11; 1 µM, 72 h 1.03

O=C(NS(=O)(=O)c1ccc(Br)s1)c1ccc(Cl)cc1Cl [Tasisulam]
inactive: CMK; 0.01 µM, 24 h 0.98 | CMK; 0.01 µM, 48 h 0.972 | CMK; 0.01 µM, 72 h 0.934 | CMK; 0.1 µM, 24 h 0.99 | CMK; 0.1 µM, 48 h 0.99 | CMK; 0.1 µM, 72 h 0.959 | CMK; 1 µM, 24 h 0.986 | CMK; 1 µM, 48 h 1 | CMK; 1 µM, 72 h 0.903 | Kasumi-1; 0.01 µM, 24 h 1.02 | Kasumi-1; 0.01 µM, 48 h 1.02 | Kasumi-1; 0.01 µM, 72 h 1.01 | Kasumi-1; 0.1 µM, 24 h 1.01 | Kasumi-1; 0.1 µM, 48 h 0.99 | Kasumi-1; 0.1 µM, 72 h 0.984 | Kasumi-1; 1 µM, 24 h 0.975 | Kasumi-1; 1 µM, 48 h 0.963 | Kasumi-1; 1 µM, 72 h 0.96 | MV4-11; 0.01 µM, 24 h 0.957 | MV4-11; 0.01 µM, 48 h 0.955 | MV4-11; 0.01 µM, 72 h 0.954 | MV4-11; 0.1 µM, 24 h 0.99 | MV4-11; 0.1 µM, 48 h 0.984 | MV4-11; 0.1 µM, 72 h 0.992 | MV4-11; 1 µM, 24 h 1 | MV4-11; 1 µM, 48 h 0.989 | MV4-11; 1 µM, 72 h 1

CC(C)(C)C[C@@H]1N[C@@H](C(=O)N[C@H]2CC[C@H](O)CC2)[C@H](c2cccc(Cl)c2F)[C@]12C(=O)Nc1cc(Cl)ccc12
inactive: CMK; 0.01 µM, 24 h 0.996 | CMK; 0.01 µM, 48 h 1.03 | CMK; 0.01 µM, 72 h 1.05 | CMK; 0.1 µM, 24 h 0.963 | CMK; 0.1 µM, 48 h 0.971 | CMK; 0.1 µM, 72 h 0.947 | CMK; 1 µM, 24 h 1.02 | CMK; 1 µM, 48 h 1.04 | CMK; 1 µM, 72 h 1.01 | Kasumi-1; 0.01 µM, 24 h 1 | Kasumi-1; 0.01 µM, 48 h 0.996 | Kasumi-1; 0.01 µM, 72 h 1.03 | Kasumi-1; 0.1 µM, 24 h 0.991 | Kasumi-1; 0.1 µM, 48 h 0.994 | Kasumi-1; 0.1 µM, 72 h 1 | Kasumi-1; 1 µM, 24 h 0.906 | Kasumi-1; 1 µM, 48 h 1.02 | Kasumi-1; 1 µM, 72 h 1.04 | MV4-11; 0.01 µM, 24 h 1.04 | MV4-11; 0.01 µM, 48 h 1.03 | MV4-11; 0.01 µM, 72 h 1.05 | MV4-11; 0.1 µM, 24 h 0.993 | MV4-11; 0.1 µM, 48 h 1.11 | MV4-11; 0.1 µM, 72 h 1.22 | MV4-11; 1 µM, 24 h 1.26
active: MV4-11; 1 µM, 48 h 2.25 | MV4-11; 1 µM, 72 h 2.49

Cc1nn(C)c(COc2ccc(N3CCN(S(=O)(=O)N(C)C)CC3)cc2)c1-c1cccc2c(CCCOc3cccc4ccccc34)c(C(=O)O)n(CCN3CCOCC3)c12
inactive: CMK; 0.01 µM, 24 h 0.996 | CMK; 0.01 µM, 48 h 1 | CMK; 0.01 µM, 72 h 1 | CMK; 0.1 µM, 24 h 0.995 | CMK; 0.1 µM, 48 h 0.985 | CMK; 0.1 µM, 72 h 0.957 | CMK; 1 µM, 24 h 0.985 | CMK; 1 µM, 48 h 1.01 | CMK; 1 µM, 72 h 0.948 | Kasumi-1; 0.01 µM, 24 h 0.998 | Kasumi-1; 0.01 µM, 48 h 0.981 | Kasumi-1; 0.01 µM, 72 h 0.976 | Kasumi-1; 0.1 µM, 24 h 1.01 | Kasumi-1; 0.1 µM, 48 h 1.03 | Kasumi-1; 0.1 µM, 72 h 1.04 | Kasumi-1; 1 µM, 24 h 0.938 | Kasumi-1; 1 µM, 48 h 1.03 | Kasumi-1; 1 µM, 72 h 1.03 | MV4-11; 0.01 µM, 24 h 0.991 | MV4-11; 0.01 µM, 48 h 0.986 | MV4-11; 0.01 µM, 72 h 0.981 | MV4-11; 0.1 µM, 24 h 1.05 | MV4-11; 0.1 µM, 48 h 1.1 | MV4-11; 0.1 µM, 72 h 1.12 | MV4-11; 1 µM, 24 h 1.15 | MV4-11; 1 µM, 48 h 1.49 | MV4-11; 1 µM, 72 h 1.67
